The panel holds about 83,000 compounds, 20% with a hit somewhere; the sample as a whole holds those more often.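 Interpretation: 100, growth as untreated; towards 0, rising growth inhibition; 0, no net growth; 0 to -100, cell death. Compounds scoring below 10 were considered active.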 Unmarked numbers belong to inactive results. The source made the active and inactive calls.

This assay concerns HL-60(TB) leukemia. In words: NCI-60 one-dose screen, 48 h (100 = growth as untreated, 0 = no growth, -100 = all killed). The settings on record: 10 µM unless noted.
As for `O=C(/C=C/c1ccccc1)Nc1ncc(Cc2ccccc2)s1`, the growth was -45.3% (active).
In the case of `CCCN1CN2C(=O)N3CN(CCC)CN4C(=S)N(C1)C2C34` (configuration not stated) it was 95%.
As to `C[C@@H](Oc1cc(-n2cnc3ccc(CN4CCN(C)CC4)cc32)sc1C(N)=O)c1ccccc1C(F)(F)F`, the growth is -19.4% (active).
In the case of `CC1(C)CC[C@]2(C(=O)O)CC[C@]3(C)C(=CC[C@@H]4[C@@]5(C)C/C(=C/c6ccco6)C(=O)C(C)(C)[C@@H]5CC[C@]43C)[C@@H]2C1` it was -16.4% [100 µM] (active); in that of `C=C1CC[C@@H]2[C@](C)(COC(C)=O)[C@H](OC(C)=O)CC[C@@]2(C)[C@@H]1CC(Nc1ccc(S(=O)(=O)Nc2nccc(C)n2)cc1)C1=CCOC1=O` (some centres not stated), -17.3% (active); in that of `CC(=O)N[C@@H](CCC(N)=O)C(=O)O`, 107%.
As for `O=C(/C=C\c1ccc(O)c(O)c1)c1ccccc1O`, the figure is 11.6%.
In the case of `CC(C)CCC[C@@H](C)[C@H]1CC[C@H]2[C@@H]3CC=C4N(c5ccccc5)C(=O)CC[C@]4(C)[C@H]3CC[C@]12C` it was 90.9%; in that of `Nc1ccccc1NC(=O)c1ccc(-n2nc(-c3ccccc3)c3ccccc32)cc1`, -4.94% (active).
As to `O=C(/C=C/c1ccc2ccccc2c1)Nc1ncc(Cc2ccccc2)s1`, the growth was 94.4%.
In the case of `Cc1ccc([C@H]2c3[nH]c4ccccc4c3C[C@H]3C(=O)N(CCCCCCC(=O)NO)CC(=O)N23)cc1` it was 18.6%; in that of `O=C(COc1cccc(/C=C2\Oc3ccc4ccccc4c3C2=O)c1)c1ccc([N+](=O)[O-])cc1`, 94.8%; in that of `COc1ccc(-c2nc(N/N=C/c3ccco3)nc(N3CCOCC3)c2C#N)cc1`, 94.8%.
`COc1ccc(-c2nn(-c3cccc(Cl)c3)cc2-c2cc(-c3ccccc3)nc(N)n2)cc1`: the growth was 56.3%.
On to `COc1cc2c(c3c1c(=O)c1cccc(F)c1n3C)C=CC(C)(C)O2`, for which the growth is 100%.
As for `CC1=CC(c2ccco2)=C2C(N)=NNC2N1` (configuration not stated), the figure is 106%.
As for `O=C1c2cccc3c(-c4ccc5c(c4)ncn5C4CCCCC4)ccc(c23)C(=O)N1CCO`, the figure is 103%; as for `N#C/C(=C\c1ccc(F)cc1)n1nc2cccc(F)c2n1`, 8.65% (active); as for `CCCCCn1c(C)cc(/C=C\c2ccc3cc(C)ccc3[n+]2C)c1C`, -6.41% (active).
For the compound `CN1CCC2(CC1)N=C(SCC(=O)Nc1cnc3ccccc3c1)C(c1ccc(Br)cc1)=N2`, the growth was -40.7% (active).
For the compound `CCOC(=O)CC1CSC(c2cccc(Cl)c2)=N1` (configuration not stated), the growth is 98.8%.
As for `Cn1c(=O)c2c(ncn2CC(=O)Nc2ccc(S(N)(=O)=O)cc2)n(C)c1=O`, the figure is 94.2%.
As for `COc1ccc2cc(-c3nc4ccccc4[nH]3)c(=O)oc2c1`, the figure is 81.2%; as for `COc1cc2c(c(OC)c1OC)C(=O)/C(=C/c1cc(C)c(O)c(C)c1)S2`, 13.6%.
Regarding `CCCCN(CCC)CCCCCCCCCCN1CCCc2ccccc21`, the growth was 42.2%.
As for `COc1ccccc1/C=N\N/C(N)=N\N=C\c1ccccc1OC`, the figure is -25.9% (active); as for `Cc1ccc(S(=O)(=O)N/N=C2\CC3CCC2(C)C3(C)C)cc1` (configuration not stated), 116%; as for `COC(=O)c1cc2c(=O)[nH]cc3c2c(n1)CCC3`, 74.6%.
As for `CC1C=CC(OC(=O)C(C)(O)CCC(O)(C(=O)OC2CC(O)C(C(C)C)CC2(C)O)C(C)C)(C(C)C)CC1` (configuration not stated), the figure is -50.8% [4.63 µM] (active); as for `COC(=O)/C=C1/SC(=Nc2ccc(F)cc2)N(CCc2c[nH]c3ccc(O)cc23)C1=O`, -8.07% (active).
As for `C=C(C)[C@@H]1CC[C@]2(COCCCNCCCN)CC[C@]3(C)[C@H](CC[C@@H]4[C@@]5(C)CC[C@H](OCCCN)C(C)(C)[C@@H]5CC[C@]43C)[C@@H]12`, the figure is 48.2%.
For the compound `CC/C=C\C=C/C(=O)N/C=C/CC1Cc2cccc(O)c2C(=O)O1` (configuration not stated), the growth is 17.4%.
Regarding `O=c1oc2c(C(F)(F)F)cccc2cc1-c1csc(Nc2ccc(OCCF)cc2)n1`, the growth was -1.08% (active).
For `NC[C@@H]1CCN(c2cc3c(cc2F)c(=O)n(N)c(=O)n3Cc2ccc(-c3ccccc3)cc2)C1`, the growth was 90.4%.
In the case of `CCCCCCCCCCCCCCCC1=NC(C)(C)CN1C(C)C` it was -62.9% (active); in that of `CC(CN(C)C)Oc1ccc(OC(C)CN(C)C)c2c1C(=O)c1ccccc1C2=O` (configuration not stated), 39.2%.
As for `CN1CCN(CCCOc2ccc3ncnc(Nc4ccc(Oc5cccc(F)c5)c(Cl)c4)c3c2)CC1`, the figure is -47.3% (active).

(Values after PubChem BioAssay (NCI).)
